RecA intein inh = blocks M. tuberculosis RecA intein splicing | P9WHJ3 | cell-free RecA intein splicing, fluorescence | inhibition, % (test concentration not listed) | 0.75% of 290,000 active | AID 2221; in the data active = inhibition above about 30%;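 note: 0% = vehicle wells and 100% = reference inhibitor control wells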
CCHF vOTU inh = blocks the CCHF virus ovarian tumor domain protease. CCHFV vOTU protease, Pep-AMC fluorescence. inhibition, % at 11.5 µM. 0.55% of 370,000 active; in the data active = inhibition above about 30%; note: 0% = vehicle wells with enzyme and 100% = no enzyme wells
VHR inh abs = inhibitors of human VHR1 phosphatase (DUSP3) | P51452 | recombinant VHR phosphatase, pNPP absorbance | 0.52% of 290,000 active | inhibition, % at 13.3 µM | AID 1654; in the data active = inhibition above about 50%
SSB-PriA inh = K. pneumoniae PriA-SSBct interaction inhibition; inhibition, % at 33 µM; AID 1272365; AlphaScreen SSBct-PriA binding, biotinylated peptide; 0.6% of 430,000 active; in the data active = inhibition mostly above about 37%, no sharp cut-off; inactive = mostly below about 20%;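 note: plate controls were negative control peptide for no effect and reference peptide for full effect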
3CLpro inhibitor = SARS-CoV 3CLpro protease inhibition; P0C6X7; recombinant SARS-CoV 3CLpro, quenched FRET peptide cleavage; inhibition, % at 6 µM; 0.14% of 290,000 active; AID 1706; in the data active = inhibition above about 12%
Numbers without * were called inactive; . = no result shown. Sampled rows, rich in hits. Any-hit rate of the full collection: about 1.7%.

SMILES | RecA intein inh | CCHF vOTU inh | VHR inh abs | SSB-PriA inh | 3CLpro inhibitor
O=C(Nc1cccc(OC(F)F)c1)C1CN(C(=O)COc2ccccc2F)C1 | . | . | . | -11.0 | .
CCCCCCCCCCCCS(=O)(=O)CCS(=O)(=O)OCC(F)(F)F | . | . | . | -7.0 | .
O=C(Nc1nc2ccc(Cl)cc2s1)C1CN(C(=O)c2ccc3c(c2)OCO3)C1 | . | . | . | -3.0 | .
Cc1cc2cc(CNS(=O)(=O)c3ccc(Br)cc3)ccc2n1C | . | . | . | 36.0* | .
CC1CCCN(S(=O)(=O)c2ccc(C(=O)Nc3nnc(Cc4cccs4)o3)cc2)C1 (centres undefined) | . | . | . | 37.0* | .
Oc1ccc(-c2ccc(O)c3ncccc23)c2cccnc12 | . | . | . | 51.0 | .
NC(=NOC(=O)COc1ccc(Cl)cc1Cl)c1ccccn1 | . | . | . | 3.3 | .
CSc1ccccc1NC(=O)C1C2CCC(C2)C1C(=O)O (centres undefined) | -4.4 | -15.1 | 52.2* | -17.9 | 4.3
O=C(CN1CCC(n2nnc3cc(F)ccc32)CC1)NCCc1ccccc1 | 0.1 | 20.6 | 52.9* | -4.3 | 0.1
O=S(=O)(c1ccc(Cl)cc1)N1CCSC1c1ccc2c3c(cccc13)CC2 (centres undefined) | . | . | . | -11.0 | .
Cc1cc(-c2csc(NC(=O)c3ccc(=O)[nH]c3)n2)c(C)n1Cc1ccco1 | 1.6 | -11.2 | 111.6* | 24.8 | 2.8
CC1(C)Cc2cccc(OCC(=O)N3CCc4nc5ccc(Cl)cn5c(=O)c4C3)c2O1 | . | . | . | -9.0 | .
COC(=O)c1sc(-c2ccccc2)cc1NC(=O)C1CCCN1S(C)(=O)=O (centres undefined) | . | . | . | -10.0 | .
CCS(=O)(=O)N1CCc2ccc(NC(=O)c3ccc(Br)o3)cc2C1 | . | . | . | -2.0 | .
C=CCNC(=O)/C(C#N)=C\c1cc(Cl)c(O)c(OCC)c1 | -2.5 | -5.2 | -4.6 | 2.9 | 2.6
CC(=O)Nc1ccc(NCc2cccs2)cc1 | -0.6 | -1.5 | -4.9 | -6.7 | -4.5
CCCCCCCCCCCCCCCCSCc1ccc(O)c2ncccc12 | . | . | . | 59.5* | .
O=C(Nc1cnn(C[C@H]2COc3ccccc3O2)c1)c1ccc2nc[nH]c2c1 | . | . | . | -18.0 | .
Nc1ccc(N=Nc2ccccc2)c(N)n1 | -0.7 | 16.5 | 8.6 | 56.0* | 1.8
CCc1nnc(NC(=O)c2ccc(S(=O)(=O)N3CCCC(C)C3)cc2)o1 (centres undefined) | 0.3 | -6.1 | 11.0 | -5.1 | -2.1
COc1ccc(Br)c(C(=O)NCCn2ccnc2-c2ncccn2)c1 | . | . | . | 91.0* | .
CN(C)C(=S)NN=C(c1ccccn1)c1ccccn1 | . | . | . | 161.5* | .
COc1cccc(C(O)=C2C(=O)C(=O)N(CCN3CCOCC3)C2c2cccs2)c1 (centres undefined) | . | . | . | 1.3 | .
Cn1cc(CC(=O)NCC2CCCN2c2ccccc2)c2ccccc21 (centres undefined) | . | . | . | 39.0* | .
COc1ccc2nc(N(CCCn3ccnc3)C(=O)/C=C/c3cccs3)sc2c1 | . | . | . | 53.0* | .
SMILES | RecA intein inh | CCHF vOTU inh | VHR inh abs | SSB-PriA inh | 3CLpro inhibitor
FC(F)(F)c1cccc(NC(=S)Nc2ccc(Cl)c(Cl)c2)c1 | 0.0 | -4.3 | 8.8 | -18.3 | 6.2
Cc1cc(NS(=O)(=O)c2ccc(NC(=O)COc3ccccc3Cl)cc2)no1 | 2.1 | 2.0 | -15.6 | 0.6 | -1.8
O=c1c(NCc2ccccc2Cl)nccn1-c1ccc2c(c1)OCO2 | . | . | . | 37.0* | .
Cc1c(C(=O)N/N=C/C(C)C)[nH]c2ccc([N+](=O)[O-])cc12 | 0.9 | 2.9 | 55.6* | . | -4.6
CSc1ccccc1NC(=O)[C@@H]1CSCCC(=O)N1 | . | . | . | 1.0 | .
O=[N+]([O-])c1cccnc1Sc1ccccc1 | . | . | . | 82.5* | .
O=C(O)/C=C\C(=O)Nc1ccc(Oc2ccc(Br)cc2)cc1 | 32.3* | -13.8 | 26.9 | 5.9 | 4.6
O=C(NC[C@H]1CCCN1c1nccs1)c1c[nH]c2ccccc12 | . | . | . | 5.0 | .
O=C(Nc1nc(-c2nc3ccccc3s2)cs1)c1ccc(Br)s1 | . | . | . | -4.0 | .
Cc1cc(C(=O)Nc2nc(-c3ccccn3)cs2)c(C)o1 | . | . | . | 82.4* | .
O=C(Nc1nc(-c2ccccn2)cs1)c1ccccc1F | . | . | . | 94.0* | .
O=C(CN1C(=O)COc2ccccc21)N1CCCC1 | -3.0 | -6.0 | 55.5* | -8.0 | -0.1
Cc1cc(C)c2nc(N(CCCN(C)C)C(=O)c3ccc4c(c3)CCCC4)sc2c1 | 18.6 | 3.4 | . | 43.0* | .
C/C(=N/NC(=S)NCCc1ccccc1)c1ccco1 | . | . | . | 62.0* | .
CCCCN1C(=S)NC[C@@H]1Cc1ccccc1 | -1.4 | 14.4 | -7.7 | 2.9 | -2.6
c1cncc(Nc2nc(-c3cccs3)cs2)c1 | 0.9 | . | -0.5 | -14.6 | 4.1
O=S(=O)(c1cccs1)N1CN(Cc2ccco2)c2nc3ccccc3nc21 | -0.1 | -5.2 | -10.7 | 5.3 | -5.1
